The list shows a part of the results. Active and inactive are the calls of the source.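 Rule for the calls: active = fluorescence response below 15%; inactive = the rest.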
Experiment: DHE quenching or ROS scavenging interference in aged yeast, artefact control for yeast caloric restriction mimetic project, S. cerevisiae BY4741, flow cytometry (AID 435000);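 note: percent of the mean fluorescence averaged over all compound wells on the plate; lower means stronger quenching of DHE signal or ROS scavenging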
Conditions: at 10 µM, active compounds read low

| SMILES | fluorescence response |
| --- | --- |
| CC(=O)NC1=NN(C(C)=O)C(C)(CCS(=O)(=O)c2ccc(Cl)c(Cl)c2)S1 (configuration not stated) | 112% (inactive) |
| O=C(CSc1ccc(-c2ccc(-n3cccn3)cc2)nn1)Nc1ccc([N+](=O)[O-])cc1 | 88.8% (inactive) |
| O=C(CN1CCN(c2ccccn2)CC1)Nc1ccc(Br)cc1 | 97% (inactive) |
| CC(=O)c1ccc2c(c1)c1ccccc1n2CC(C)C | 107% (inactive) |
| CC1CCCN(S(=O)(=O)c2ccc(C(=O)Nc3nnc(-c4ccncc4)o3)cc2)C1 (configuration not stated) | 109% (inactive) |
| Cc1ccccc1NC(=O)NCC1CCN(Cc2cccc(Cl)c2)CC1 | 101% (inactive) |
| Cc1ccc(C23CC4CC(CC(C(=O)NCC(=O)O)(C4)C2)C3)cc1 | 94.6% (inactive) |
| CCn1c2ccccc2c2cc(NC(=O)CNC)ccc21 | 112% (inactive) |
| O=[N+]([O-])c1ccc2c(c1)Nc1nc3ccccc3nc1N2 | 92.7% (inactive) |
| CSc1sc(C(=O)NNC(=O)c2ccc(Cl)cc2)c2c1C=CCC2 | 92.4% (inactive) |
| Cn1c(Nc2ccccc2)cc(=O)n(C)c1=O | 113% (inactive) |
| NC(=S)Nc1c(Cl)cccc1Cl | 97.4% (inactive) |
| Cc1cc(C(F)F)n2nc(C(=O)Nc3ccc(S(=O)(=O)NC45CC6CC(CC(C6)C4)C5)cc3)nc2n1 | 104% (inactive) |
| O=C(Nc1ccccc1N1CCCC1)c1ccc2ccccc2c1 | 103% (inactive) |
| COc1ccc(C)cc1S(=O)(=O)Nc1cccc(Cl)c1Cl | 102% (inactive) |
| Cc1ccc(-c2nnc(Nc3ccc(C(=O)N(C)C)cc3)c3ccccc23)cc1S(N)(=O)=O | 113% (inactive) |
| CC(C)NC(=O)/C(C#N)=C\c1ccc(N(C)C)c(Br)c1 | 92.3% (inactive) |
| CSc1ncc(Cl)c(C(=O)Nc2cc(C)ccc2C)n1 | 95.1% (inactive) |
| CC(=O)C[C@@H](O)CC(=O)[C@H]1OC(=O)CCCCCCc2ccccc21 | 113% (inactive) |
| O=C(O)C1CCCN1S(=O)(=O)c1ccc(Br)cc1 (configuration not stated) | 90.2% (inactive) |
| O=C(Nc1cccc(Cl)c1Cl)c1ccccc1NC(=O)C1CC=CCC1C(=O)O (configuration not stated) | 89.9% (inactive) |
| CCN(CC)C(=O)CSc1nnc(-c2cccc(OC)c2)o1 | 110% (inactive) |

From PubChem BioAssay AID435000 (NMMLSC, 2010)
